# Where a name gives a salt, the structure may show the parent alone. Unmarked numbers belong to inactive results.
# Test system: Vero E6 infected with SARS-CoV-2
# Assay: inhibition of SARS-CoV-2 cytopathic effect; higher = more antiviral protection, active = above 15
# Conditions: 48 h
Compound,inhibition of SARS-CoV-2 cytopathic effect (1 nM) [%],inhibition of SARS-CoV-2 cytopathic effect (8.33 nM) [%],inhibition of SARS-CoV-2 cytopathic effect (100 nM) [%],inhibition of SARS-CoV-2 cytopathic effect (833.33 nM) [%],inhibition of SARS-CoV-2 cytopathic effect (10000 nM)
FC(F)(F)c1cc(CO[C@H]2CCCN[C@H]2c2ccccc2)cc(C(F)(F)F)c1,0.32,-2.69,-5.07,-6.64,18.1% (active)
O=c1ccn([C@@H]2O[C@H](COP(=O)(O)OP(=O)(O)OP(=O)(O)O)[C@@H](O)[C@H]2O)c(=O)[nH]1,-0.655,1.84,3.83,2.04,-0.735%
c1ccc2nc(N3CCNCC3)ccc2c1 [quipazine],2.16,-1.97,-0.43,1.22,-2.16%
CC(C)(C)S(=O)(=O)N[C@H]1CC[C@H](C(=O)Nc2ccc(C(F)(F)F)cn2)CC1 [velneperit],2.37,-0.93,-0.23,-1.55,-1.63%
Cc1c(C(N)=O)cc([N+](=O)[O-])cc1[N+](=O)[O-] [dinitolmide],-1.43,2.03,1.29,-2.22,-3.59%
CS(=O)(=O)c1ccc(Cn2c3c(c4cc(F)cc(F)c42)CCCC3CC(=O)O)cc1 (stereo not given),0.13,-0.29,-0.12,1.36,-1.55%
O=C1NC(=O)C(c2ccccc2[N+](=O)[O-])=C1Nc1ccc(O)c(Cl)c1,-2.14,-1.36,-2.09,1.29,6.31%
C=C(c1ccc(C(=O)O)cc1)c1cc2c(cc1C)C(C)(C)CCC2(C)C [bexarotene],-0.21,-0.07,0.42,0.85,0.03%
CC(C)COC(=O)c1ccc(N)cc1 [isobutamben],-0.32,-0.5,-1.06,-2.97,1.5%
C#C[C@]1(O)CC[C@H]2[C@@H]3CCC4=Cc5oncc5C[C@]4(C)[C@H]3CC[C@@]21C [danazol],2.48,-0.9,1.74,3.55,6.39%
C[N+](C)(C)CC(O)CC(=O)[O-] (stereo not given) [carnitine-(D/L)],-1.88,-0.98,0.43,3.52,5.12%
O=C(Nc1nc2ccc(NC(=O)C34CC5CC(CC(C5)C3)C4)cc2s1)c1ccccc1,1.55,3.1,0.95,2.14,-6.77%
CN(C)CCOC(c1ccc(Cl)cc1)c1ccccn1 (stereo not given) [carbinoxamine],1.68,1.53,1.23,1.37,-1.45%
CCOc1cc2ncc(C#N)c(Nc3ccc(F)c(Cl)c3)c2cc1NC(=O)/C=C/CN(C)C [pelitinib],-2.05,-5.13,-7.91,-5.27,2.95%
CCCc1nn(C)c2c(=O)[nH]c(-c3cc(S(=O)(=O)N4CCN(C)CC4)ccc3OCC)nc12 [sildenafil],2.67,2.01,0.47,2.04,-2.29%
O=C(c1ccccc1)c1ccc2n1CCC2C(=O)O (stereo not given) [ketorolac],-4.39,-2.99,-1.5,2.44,-4.37%
Cc1cc(-c2nc3cc(F)ccc3s2)ccc1NC(=O)[C@@H](N)CCCCN [phortress],-1.03,-0.88,-0.54,-2.21,-5.43%
CCOc1ccccc1OCC1CNCCO1 (stereo not given) [viloxazine],5.7,7.03,7.67,2.71,3.05%
CCc1cn([C@H]2C[C@H](O)[C@@H](CO)O2)c(=O)[nH]c1=O [edoxudine],2.72,2.12,0.77,1.82,-0.51%
Cc1sc2c(c1C)C(c1ccc(Cl)cc1)=N[C@@H](CC(N)=O)c1nnc(C)n1-2,-0.7,-0.88,0.16,-4.22,-9.8%

Compound,inhibition of SARS-CoV-2 cytopathic effect (1 nM) [%],inhibition of SARS-CoV-2 cytopathic effect (8.33 nM) [%],inhibition of SARS-CoV-2 cytopathic effect (100 nM) [%],inhibition of SARS-CoV-2 cytopathic effect (833.33 nM) [%],inhibition of SARS-CoV-2 cytopathic effect (10000 nM)
CC(C)n1nnc2cc(C(=O)O)ccc21,2.69,0.35,-0.23,-0.38,-1.63%
CCc1cc(C(N)=S)ccn1 [ethionamide],-1.54,0.54,-0.38,-1.73,2.79%
Oc1ccc(-c2nc3cc(O)cc(Br)c3o2)cc1,0.68,1.49,2.09,4.89,2.95%
O=S(=O)(c1cccc2cnccc12)N1CCCNCC1 [fasudil],-2.19,-3.05,-2.08,-2.42,-5.91%
C[C@H](CCC(=O)O)[C@H]1CC[C@H]2[C@@H]3CC[C@@H]4C[C@H](O)CC[C@]4(C)[C@H]3CC[C@]12C [lithocholic-acid],-0.57,0.93,-0.13,0.9,-0.77%
CC1(C)C[C@@H]1C(=O)N/C(=C\CCCCSC[C@H](N)C(=O)O)C(=O)O [Cilastatin Sodium],1.3,3.44,-0.05,-0.19,-0.52%
CCCCn1c(=O)c2[nH]c(C34CC5CC(CC3C5)C4)nc2n(CCCO)c1=O,1.96,2.64,0.93,-1.18,-2.7%
CCCC[C@H](NC(C)=O)C(=O)N[C@H]1CC(=O)NCCCC[C@@H](C(=O)O)NC(=O)[C@H](Cc2c[nH]c3ccccc23)NC(=O)[C@H](CCCNC(=N)N)NC(=O)[C@@H](Cc2ccccc2)NC(=O)[C@H](Cc2c[nH]cn2)NC1=O [bremelanotide],1.27,-1.82,-0.14,-2.33,0.21%
CC(C)[C@](O)(c1ccc2cc(OC(F)F)c(OC(F)F)cc2c1)c1c[nH]nn1,-0.91,2.28,2.85,5.3,6.8%
Nc1nc(=O)n([C@@H]2O[C@H](CO)[C@@H](O)[C@@H]2F)cc1I [fiacitabine],-1.38,-1.55,2.03,-1.22,-0.56%
COC(=O)c1ccc(O)cc1 [methylparaben],-0.45,0.03,2.76,1.99,2.64%
Cc1nc2ccccn2c(=O)c1CCN1CCC(C(=O)c2ccc(F)cc2)CC1 [pirenperone],1.65,1.73,-0.8,1.4,0.69%
COc1ccccc1OCC(O)CO (stereo not given) [guaifenesin],1.29,1.07,0,0.99,0.94%
O=C1c2cccc(O)c2C(=O)c2c(O)cccc21 [dantron],-2.75,-3.39,-1.6,-0.79,0.11%
CN[C@@H]1[C@H](O[C@H]2[C@H](O[C@H]3[C@H](O)[C@@H](O)[C@H](N=C(N)N)[C@@H](O)[C@@H]3N=C(N)N)O[C@@H](C)[C@]2(O)C=O)O[C@@H](CO)[C@H](O)[C@H]1O [STREPTOMYCIN SULFATE [5mM; 10% aq DMSO + 5mM ethanolamine]],-0.46,-1.64,-0.12,1.53,0.2%
O=C(O)Cc1cccc2c(=O)cc(-c3ccccc3)oc12 [mitoflaxone],1.27,0.65,1.42,1.5,0.08%
Oc1c(CN2CCCC2)cc(COCc2ccccc2)c2cccnc12,-1.11,-0.88,0.87,-0.42,2.93%
CCCCc1ccc(NS(=O)(=O)c2ccc(F)cc2)cc1,-1.42,-2.12,-1.58,-3.93,-1.95%
NC(=O)c1nc(F)cnc1O [favipiravir],-4.88,-2.34,-0.79,0.84,-6.81%
O=C(Nc1ccc(S(=O)(=O)Nc2ccccc2Cl)c(Cl)c1)c1ccccn1,0.59,0.83,-1.92,2.48,0.25%
